The source of these data is PubChem BioAssay AID2284357 (EPA ToxCast).

Records with an inconclusive call do not appear. The source made the active and inactive calls. Rule for the calls: active = hit-call score of the fitted dose curve at least 0.9, where 1 is the maximum; inconclusive = response in the unintended direction; inactive = score below 0.9.

For the assay, the system named is zebrafish Androgen Receptor (AR), gene 100005148. Description: ATG_zfAR_EcoTox2: Attagene TRANS-FACTORIAL EcoTox-2 HepG2 Assay for zebrafish Androgen Receptor (AR). As for the experimental part: ATG_EcoTox2 is a cell-based, multiplexed assay created by modifying the existing Attagene TRANS-FACTORIAL system to include a panel of nuclear receptors from some or all the following species: human (Homo sapiens), african clawed frog (Xenopus laevis), rainbow trout (Oncorhynchus mykiss), japanese medaka (Oryzias latipes), and zebrafish (Danio rerio). The ECOTOX2-FACTORIAL format uses HepG2, a human liver cell line, with measurements taken at 24 hours after chemical dosing in a 24-well plate. ATG_zfAR_EcoTox2 is one of 29 assay components calculated in the ATG_EcoTox2 assay. It is designed to make measurements of mRNA induction, a form of inducible reporter, as detected with fluorescence intensity signals by Reverse transcription polymerase chain reaction (RT-PCR) and Capillary electrophoresis technology.The assay endpoint ATG_zfAR_EcoTox2 was analyzed in the positive analysis fitting direction relative to DMSO as the negative control and baseline of activity. Using a type of inducible reporter, measures of mRNA for gain-of-signal activity can be used to understand the reporter gene at the transcription factor-level as they relate to the gene AR. Furthermore, this assay endpoint can be referred to as a primary readout, because this assay has produced multiple assay endpoints where this one serves a reporter gene function. To generalize the intended target to other relatable targets, this assay endpoint is annotated to the nuclear receptor intended target family, where the subfamily is steroidal.
Human liver HepG2 cells are transiently transfected with multiple reporter transcription units (MRTUs) in 6-well plates using FuGene 6 reagent (Roche; 3 ml FuGene/1 mg DNA). The MRTU constructs are regulated by a cis-regulating element (promoter). Each RTU expresses a GAL4-UAS that regulates the transcription of a nearby target reporter gene sequence. A major difference between the CIS and TRANS system is that in CIS activities of endogenous TFs are measured, whereas the TRANS assay evaluates changes in activities of exogenous, chimeric NR-Gal4 proteins. […] At the end of 24 hour incubation, total RNA was isolated using TriZol reagent (Invitrogen). The isolated RNA is then reverse-transcribed using oligo(dT) primer and Mo-MLV reverse transcriptase (Invitrogen) with DNAse I (Ambion) treatment for 30 min. The one-tenth of the produced cDNA was amplified by PCR using Taq DNA polymerase (Invitrogen) and two reporter sequence-specific primers. […] The fragments were purified using Qiaquick PCR columns (Qiagen), analyzed on an ABI 3130xL genetic analyzer (Applied Biosystems) with peak positions identified by using a set of X-rhodamine (ROX)-labeled MapMarker1000 molecular weight standards (BioVentures). […]
Consider `CCCCOCN(C(=O)CCl)c1c(CC)cccc1CC`, for which the molecule was classed as inactive.
For the molecule `O=P(Oc1ccccc1)(Oc1ccccc1)Oc1ccccc1`, the result was inactive.
With `O=S(=O)(O)C(F)(F)C(F)(F)C(F)(F)C(F)(F)C(F)(F)C(F)(F)F`, the outcome was inactive.
As to `O=C(O)C(F)(F)C(F)(F)C(F)(F)C(F)(F)C(F)(F)C(F)(F)C(F)(F)F`, the call was inactive.
